Bioassay records (PubChem)
TROY NFkB inh: blocks TROY-dependent signaling in reporter cells; 360,000 tested, 0.98% active; Q293 LMP1-TROYcd NF-kB luciferase reporter, 4 h; inhibition, % at 10 µM; AID 1347056;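 active means compounds whose plate-normalised and pattern-corrected inhibition of the luciferase reporter signal at the single screening dose is 50% or more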
EBV LMP1 NFkB: Epstein-Barr LMP1 NF-kappaB reporter inhibition. LMP1-induced NF-kappaB luciferase reporter cells, luminescence. inhibition, % at 12.5 µM. 350,000 tested, 0.69% active. AID 504558; in the data active means inhibition above about 41%; inconclusive means no clear call, values can overlap the other calls
TWEAK-Fn14 inh: TWEAK-Fn14 signaling inhibition; 360,000 tested, 2% active; TWEAK-stimulated Fn14 reporter cells, luciferase luminescence, 8 h; inhibition, % at 10 µM; in the data active means inhibition above about 50%
LGR2 inh: inhibitors of bursicon-induced Drosophila LGR2 receptor cAMP signaling; HEK293 LGR2, CRE-luciferase, bursicon-stimulated, 4 h; inhibition, % at 9.99 µM; 380,000 tested, 0.35% active;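 active means drop in luminescence signal, shown as inhibition above about 50% in the replicate tests, limit read from the data, passing the limit was not always enough; inconclusive means probably only some replicates passing the limit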;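 further: agonist challenge used bursicon conditioned medium at about half maximal strength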
EWS-Fli block: blocks EWS/Fli oncoprotein-driven transcription. 350,000 tested, 0.67% active. inhibition, % at 12.6 µM. A673 NR0B1-luciferase reporter, viability-normalised;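 active means mean inhibition of at least 50% after viability correction, with every replicate also passing that limit; inconclusive means mean reaches 50% but only one of two replicates passes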;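 further: firefly luciferase signal divided by Alamar Blue viability fluorescence both relative to DMSO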
Large screens that a line does not name were inactive; ! = not confirmed by another sample. Rows were chosen to be rich in hits. Some 2.5% of all compounds tested hit in one or more screens of this group.

COc1cc(-c2nc(C(=O)NCC3CCCO3)cc3c2[nH]c2ccccc23)cc(OC)c1OC (stereo not given)	EBV LMP1 NFkB 92, TWEAK-Fn14 inh 59
CCN1CCN(Cc2ccc(NC(=O)c3ccc(C)c(NC(=O)N4CCNC4=O)c3)cc2C(F)(F)F)CC1	EBV LMP1 NFkB 47!
Cc1ccc(S(=O)(=O)Nc2ccc3c(c2)CC(=O)N([C@@H](C)CO)C[C@H](C)[C@H](CN(C)Cc2ccc4c(c2)OCO4)O3)cc1	none (no result: TROY NFkB inh, EBV LMP1 NFkB, TWEAK-Fn14 inh)
CC(c1ccccc1)c1nnc(NC(=O)Nc2ccccc2F)s1 (stereo not given)	EBV LMP1 NFkB 46
Nc1nccc(SCc2ccc(Cl)cc2Cl)n1	TWEAK-Fn14 inh 57
COc1cc(/C=N/Nc2nc(Nc3ccccc3)nc(-n3nc(C)cc3C)n2)cc(OC)c1OC	none
COc1cc2cccc(OC)c(=O)c2c(O)c1OC	none
COC(=O)C1=CN(c2ccc(N3CCOCC3)cc2)C(N)=C(C#N)C1c1ccccc1 (stereo not given)	none (no result: TROY NFkB inh, EBV LMP1 NFkB, TWEAK-Fn14 inh)
Cc1cccc(C(=O)OC2CCOC2=O)c1O (stereo not given)	TWEAK-Fn14 inh 89
C/C(=N\NC(=O)c1ccc2c(c1)OCCO2)c1ccccc1	TWEAK-Fn14 inh 70
COc1ccccc1C(=O)NCCn1cc(SCC(=O)Nc2cc(C)on2)c2ccccc21	none (no result: EWS-Fli block)
CCC(c1nnnn1-c1ccc2c(c1)OCCO2)N1CCN(C/C=C/c2ccccc2)CC1 (stereo not given)	TWEAK-Fn14 inh 58 (no result: EBV LMP1 NFkB)
O=C(C[C@H]1C[C@@H]2c3cc(NC(=O)NC4CCCCC4)ccc3O[C@@H]2[C@H](CO)O1)NCc1ccccn1	none (no result: TROY NFkB inh, EBV LMP1 NFkB, TWEAK-Fn14 inh)
CCOC(=O)c1ccc(Oc2nc(SC)nc(N(C)C)n2)cc1	TWEAK-Fn14 inh 73 (no result: TROY NFkB inh, LGR2 inh, EWS-Fli block)
CCOC(=O)Cc1csc(NC(=O)c2c(O)c3ccccc3n(CC(C)C)c2=O)n1	TWEAK-Fn14 inh 54
CC(C)NC(=S)N/N=C/c1ccc2c(c1)OCCO2	EWS-Fli block 83
O=C(N/N=C/c1ccc2c(c1)OCO2)c1ccc2c(c1)OCO2	none (no result: EWS-Fli block)
CC(C)C(Cl)=NOC(=O)Nc1ccc(F)cc1	TWEAK-Fn14 inh 51
O=C(Nc1ccc(-c2cn3ccccc3n2)cc1)c1ccc(Cl)cc1	none (no result: LGR2 inh, EWS-Fli block)
O=C(Nc1ccc(C(O)(C(F)(F)F)C(F)(F)F)cc1)c1ccc(Cl)c([N+](=O)[O-])c1	TROY NFkB inh 50, TWEAK-Fn14 inh 62
COc1ccc(NC(=O)CSc2cc(C)nc3c(-c4ccccc4)cnn23)cc1	TROY NFkB inh 56 (no result: LGR2 inh)
CCc1ccc(NC(=O)c2ccc(F)c(S(=O)(=O)NCC3COc4ccccc4O3)c2)cc1 (stereo not given)	TWEAK-Fn14 inh 61.5 (no result: EWS-Fli block)
Cc1cccc(-c2nc(=S)c3c(n2Cc2ccco2)CCCC3)c1	TWEAK-Fn14 inh 50 (no result: EWS-Fli block)
CCc1ccc2nc(Nc3nc(COC)cc(=O)[nH]3)nc(C)c2c1	none
C[C@@H]1CCCCO[C@H](CN(C)CC2CCCCC2)[C@H](C)CN([C@@H](C)CO)C(=O)c2cc(NC(=O)Cc3ccccc3)ccc2O1	EWS-Fli block 73 (no result: TROY NFkB inh, EBV LMP1 NFkB, TWEAK-Fn14 inh)
COCC#Cc1ccc([C@@H]2[C@H]3CN(C(=O)C4CCC4)CC(=O)N3[C@H]2CO)cc1	none (no result: TROY NFkB inh, EBV LMP1 NFkB, TWEAK-Fn14 inh)
CC[n+]1c(/C=C/c2c[nH]c3ccccc23)ccc2cc(C)ccc21	LGR2 inh 108 (no result: TROY NFkB inh, TWEAK-Fn14 inh)
O=C(C1CCCN(c2ncnc3c2nc2n3CCCCC2)C1)N1CCN(c2ccc(Cl)cc2)CC1 (stereo not given)	none (no result: EWS-Fli block)
Cc1cc(C(F)(F)F)nn1CC(=O)Nc1cccnc1	TWEAK-Fn14 inh 66 (no result: TROY NFkB inh, LGR2 inh, EWS-Fli block)
Cc1ccc(S(=O)(=O)CC(CN2CCCCC2)N2CCCCC2)cc1 (stereo not given)	none
CN(C)c1cccc(C(=O)Nc2nc3ccccc3[nH]2)c1	EBV LMP1 NFkB 44, TWEAK-Fn14 inh 61, LGR2 inh inconclusive
C[C@H](CO)N1C[C@H](C)[C@H](CN(C)S(=O)(=O)c2ccc(Cl)cc2)OCc2cn(nn2)CCCC1=O	none (no result: TROY NFkB inh, EBV LMP1 NFkB, TWEAK-Fn14 inh)
CCOC(=O)c1cccc(NC(=O)c2ccc(NC(=O)c3ccco3)cc2)c1	none (no result: EWS-Fli block)
O=C1c2cccc3c([N+](=O)[O-])ccc(c23)C(=O)N1Cc1cccnc1	TROY NFkB inh 64, LGR2 inh 103
COC1(OC)C(/C=C/c2ccc(Cl)cc2)C(C#N)(C#N)C1(OC)OC (stereo not given)	TWEAK-Fn14 inh 77 (no result: LGR2 inh, EWS-Fli block)
Cc1ccc(NC(=O)Nc2nnc(CSCCOc3ccc(Cl)cc3)s2)cc1	none (no result: LGR2 inh)
CC(=O)OCCCNc1cc(Sc2ccc(C)cc2)c2nonc2c1[N+](=O)[O-]	TROY NFkB inh 64, TWEAK-Fn14 inh 80, LGR2 inh 51 (no result: EWS-Fli block)
N#Cc1cccc(-c2ccc(C3[C@@H]4CN(C(=O)Nc5ccccc5)C[C@H]3N4)cc2)c1 (stereo not given in full)	none (no result: TROY NFkB inh, EBV LMP1 NFkB, TWEAK-Fn14 inh)
Cc1cccc(C)c1NC(=O)Nc1nc(C(N)c2ccccc2Cl)cs1 (stereo not given)	none (no result: EBV LMP1 NFkB)
C[C@@H]1Cn2cnc(C(=O)NCC(=O)OC(C)(C)C)c2C(=O)N1	none
O=C1c2ccccc2C(=O)c2[nH]c(=O)[nH]c21	TROY NFkB inh 54, EBV LMP1 NFkB 89
O=C(c1ccco1)N1CCN(c2ncnc3sc4c(c23)CCC4)CC1	none (no result: LGR2 inh, EWS-Fli block)
CCN(CC)CCN1C(=O)c2ccccc2NC1c1ccc(F)cc1 (stereo not given)	none (no result: EWS-Fli block)
